“And” between values parts separate entries of the source, which are not always exact repeats. Equal values may be shown once.
Each molecule was assayed on H9c2 (assay: protection of cardiomyocytes from stress damage, SAR follow-up, cell-based, panel, H9c2 and HL-1, ATP luminescence, set 2 (AID 651871;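 note: cells exposed to stressor for 2 h before ATP readout; reference of the scale not given here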)). Details: H9c2/HL-1 cardiomyocytes, H2O2 oxidative stress; with H2O2, run 3, at 79 µM (top of the series).

| SMILES | activity (protection/inhibition) |
| --- | --- |
| COc1ccc2nc(-c3cc(OC)c(OC)c(OC)c3)cc(C(=O)NCC(=O)Nc3ccc(C(C)=O)cc3)c2c1 | 91.8% and 76.1% |
| CCOC(=O)c1cccc(NC(=O)CNC(=O)c2cc(-c3cc(OC)c(OC)c(OC)c3)nc3ccccc23)c1 | 99% |
| COc1cc(-c2cc(C(=O)Nc3cccc(C(=O)NCc4ccccc4)c3)c3ccccc3n2)cc(OC)c1OC | 95.7% |
| COc1ccc2c(c1OC)C(=O)N1c3ccccc3C(=O)N(Cc3cccc(Cl)c3Cl)C21 (centres undefined) | 77.5% and 104% and 43.3% |

From PubChem BioAssay AID651871 (Sanford-Burnham Center for Chemical Genomics, 2012)
